The results in this text go back to PMC7862700, “An all-to-all approach to the identification of sequence-specific readers for epigenetic DNA modifications on cytosine”.

Common to all, as to experiment: DAPPL (digital affinity profiling via proximity ligation, sequencing); 10 mM Tris-HCl pH 7.5, 50 mM NaCl, 1 mM DTT, 4% glycerol, room temperature, 30 min; GST-TFs on glutathione beads, 16-mer random dsDNA library, 0.1% formaldehyde crosslink after washing; high values mean tight binding
Holding throughout (settings): protein: recombinant; tags: N-terminal GST; dsDNA, one strand shown

One test has as its target T1, ELK1 (Homo sapiens, UniProt P19419 1-428).
T1 sequence: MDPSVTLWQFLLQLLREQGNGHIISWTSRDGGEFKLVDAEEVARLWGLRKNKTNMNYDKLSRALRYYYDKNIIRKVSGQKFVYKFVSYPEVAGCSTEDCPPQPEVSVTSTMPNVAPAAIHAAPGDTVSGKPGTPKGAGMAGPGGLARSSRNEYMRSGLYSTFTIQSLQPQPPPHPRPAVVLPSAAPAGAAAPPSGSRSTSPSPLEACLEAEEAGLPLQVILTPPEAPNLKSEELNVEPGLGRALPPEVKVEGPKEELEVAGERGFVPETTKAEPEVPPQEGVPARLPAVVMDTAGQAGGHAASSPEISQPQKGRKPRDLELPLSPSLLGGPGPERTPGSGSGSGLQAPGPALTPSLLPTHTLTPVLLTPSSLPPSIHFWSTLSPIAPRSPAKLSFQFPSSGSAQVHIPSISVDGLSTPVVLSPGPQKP
A digest of the protocol: (§1)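 Each value of binding signal is a hexamer's read frequency for a factor divided by the same hexamer's frequency in the tag-only sample. Barcoded, bead-captured GST fusions of human transcription factors made in yeast were pooled with that sample and incubated with 200 nmole of a random double-stranded 16-mer DNA library in Tris/NaCl/DTT/glycerol buffer at room temperature for 30 min. Washing, 0.1% formaldehyde crosslinking, proximity ligation, PCR and Illumina NextSeq500 sequencing followed.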

In a further test the target is T2, GABPA (Homo sapiens, UniProt Q06546 1-454).
T2 sequence: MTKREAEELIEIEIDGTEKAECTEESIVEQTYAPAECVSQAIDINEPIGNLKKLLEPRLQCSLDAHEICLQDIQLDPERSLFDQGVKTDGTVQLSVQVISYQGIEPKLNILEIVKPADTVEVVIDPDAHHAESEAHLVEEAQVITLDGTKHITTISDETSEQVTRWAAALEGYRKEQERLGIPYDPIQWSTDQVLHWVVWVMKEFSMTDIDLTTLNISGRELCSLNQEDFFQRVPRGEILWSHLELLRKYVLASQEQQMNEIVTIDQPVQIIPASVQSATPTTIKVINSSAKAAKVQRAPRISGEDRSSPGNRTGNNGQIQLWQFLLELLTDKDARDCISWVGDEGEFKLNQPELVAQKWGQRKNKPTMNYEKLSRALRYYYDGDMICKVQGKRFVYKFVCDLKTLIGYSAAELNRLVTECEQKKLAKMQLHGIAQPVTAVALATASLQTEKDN
A digest of the protocol: as §1

In the next test the target is T3, ERG (Homo sapiens, UniProt P11308 1-479).
T3 sequence: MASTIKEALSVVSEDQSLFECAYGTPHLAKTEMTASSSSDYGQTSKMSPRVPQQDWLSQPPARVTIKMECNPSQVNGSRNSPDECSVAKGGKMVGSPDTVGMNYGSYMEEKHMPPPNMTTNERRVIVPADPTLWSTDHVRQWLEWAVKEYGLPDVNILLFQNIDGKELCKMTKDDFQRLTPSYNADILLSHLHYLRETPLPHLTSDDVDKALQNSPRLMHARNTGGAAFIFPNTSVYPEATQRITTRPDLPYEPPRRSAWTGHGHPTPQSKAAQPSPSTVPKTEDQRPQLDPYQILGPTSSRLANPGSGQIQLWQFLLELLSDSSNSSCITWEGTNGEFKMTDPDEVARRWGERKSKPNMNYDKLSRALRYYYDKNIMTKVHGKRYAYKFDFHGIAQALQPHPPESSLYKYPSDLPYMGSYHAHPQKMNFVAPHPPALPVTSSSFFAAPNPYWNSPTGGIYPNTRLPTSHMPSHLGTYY
A digest of the protocol:
as §1

Another test concerns the target ELF1 (Homo sapiens, UniProt P32519 1-619). A digest of the protocol:
as §1

In a further test the target is T4, SPIC (Homo sapiens, UniProt Q8N5J4 1-248).
T4 sequence: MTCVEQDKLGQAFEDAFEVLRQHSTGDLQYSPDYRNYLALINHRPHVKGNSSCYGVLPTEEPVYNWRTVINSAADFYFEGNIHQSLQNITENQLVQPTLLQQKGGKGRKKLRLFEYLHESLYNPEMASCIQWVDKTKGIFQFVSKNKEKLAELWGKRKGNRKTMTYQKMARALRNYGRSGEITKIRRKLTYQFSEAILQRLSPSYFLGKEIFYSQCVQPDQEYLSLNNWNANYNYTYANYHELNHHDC
In a few lines:
as §1

In a further test the target is ELF4 (Homo sapiens, UniProt Q99607 1-663). A digest of the protocol: as §1
Chain of ELF4 (Q99607 whole entry): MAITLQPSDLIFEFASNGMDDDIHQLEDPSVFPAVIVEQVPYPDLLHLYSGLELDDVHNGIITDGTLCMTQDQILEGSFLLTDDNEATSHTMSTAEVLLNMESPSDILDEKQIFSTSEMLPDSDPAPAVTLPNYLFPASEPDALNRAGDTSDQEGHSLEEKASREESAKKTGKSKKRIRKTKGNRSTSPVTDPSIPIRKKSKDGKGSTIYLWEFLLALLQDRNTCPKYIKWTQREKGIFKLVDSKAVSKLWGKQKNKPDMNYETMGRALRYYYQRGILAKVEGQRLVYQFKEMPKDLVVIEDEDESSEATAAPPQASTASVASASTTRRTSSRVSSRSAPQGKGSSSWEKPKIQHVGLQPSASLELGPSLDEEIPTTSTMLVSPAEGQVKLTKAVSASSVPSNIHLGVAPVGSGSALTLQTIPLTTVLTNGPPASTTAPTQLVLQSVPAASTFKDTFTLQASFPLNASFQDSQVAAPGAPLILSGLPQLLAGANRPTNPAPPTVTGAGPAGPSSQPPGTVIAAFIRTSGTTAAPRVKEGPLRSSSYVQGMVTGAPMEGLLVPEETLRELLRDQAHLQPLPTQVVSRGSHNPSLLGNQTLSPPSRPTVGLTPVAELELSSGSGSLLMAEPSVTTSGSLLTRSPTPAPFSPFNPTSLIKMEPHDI
Another test deals with T5, ELF3 (Homo sapiens, UniProt P78545 1-371).
T5 sequence: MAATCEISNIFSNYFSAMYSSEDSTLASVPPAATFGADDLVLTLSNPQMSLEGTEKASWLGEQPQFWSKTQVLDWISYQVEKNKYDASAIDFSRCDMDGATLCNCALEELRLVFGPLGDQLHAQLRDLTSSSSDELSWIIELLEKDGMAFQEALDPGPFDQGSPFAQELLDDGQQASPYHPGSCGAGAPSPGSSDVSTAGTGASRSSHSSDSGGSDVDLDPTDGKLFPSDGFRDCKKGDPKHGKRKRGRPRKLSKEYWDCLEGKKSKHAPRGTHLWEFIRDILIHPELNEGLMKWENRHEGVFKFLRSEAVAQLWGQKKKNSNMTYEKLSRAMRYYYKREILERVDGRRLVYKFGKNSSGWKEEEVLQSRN
In a few lines:
as §1

A further test concerns the target T6, ERF (Homo sapiens, UniProt P50548 1-548).
T6 sequence: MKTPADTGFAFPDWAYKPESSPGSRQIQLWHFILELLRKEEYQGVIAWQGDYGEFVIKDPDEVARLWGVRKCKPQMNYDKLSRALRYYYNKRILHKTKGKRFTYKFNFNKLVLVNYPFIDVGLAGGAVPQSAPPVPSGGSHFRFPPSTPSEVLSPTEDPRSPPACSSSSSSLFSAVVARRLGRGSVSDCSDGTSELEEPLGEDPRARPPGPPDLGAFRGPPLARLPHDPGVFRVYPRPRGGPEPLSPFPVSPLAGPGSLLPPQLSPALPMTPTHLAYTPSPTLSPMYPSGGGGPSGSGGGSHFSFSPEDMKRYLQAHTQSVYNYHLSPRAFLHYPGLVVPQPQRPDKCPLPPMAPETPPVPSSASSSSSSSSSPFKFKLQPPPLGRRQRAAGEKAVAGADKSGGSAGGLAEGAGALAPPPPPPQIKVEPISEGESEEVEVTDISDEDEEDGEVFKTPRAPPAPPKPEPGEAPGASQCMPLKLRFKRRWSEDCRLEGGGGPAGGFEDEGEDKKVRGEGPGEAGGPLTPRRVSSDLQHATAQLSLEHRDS
A digest of the protocol:
as §1

In a further test the target is T7, ETV3L (Homo sapiens, UniProt Q6ZN32 1-361).
T7 sequence: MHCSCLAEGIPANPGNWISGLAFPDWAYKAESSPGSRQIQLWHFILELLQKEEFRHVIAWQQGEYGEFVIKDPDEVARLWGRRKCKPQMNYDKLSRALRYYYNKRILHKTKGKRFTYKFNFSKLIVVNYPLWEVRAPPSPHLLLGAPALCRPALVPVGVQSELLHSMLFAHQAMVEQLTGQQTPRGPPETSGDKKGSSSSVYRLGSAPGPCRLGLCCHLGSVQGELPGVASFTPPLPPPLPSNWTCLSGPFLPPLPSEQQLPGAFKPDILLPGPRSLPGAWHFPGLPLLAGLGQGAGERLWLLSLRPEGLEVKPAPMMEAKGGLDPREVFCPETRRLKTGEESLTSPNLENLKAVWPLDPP
In a few lines:
as §1

The next test has as its target T8, ETS2 (Homo sapiens, UniProt P15036 1-469).
T8 sequence: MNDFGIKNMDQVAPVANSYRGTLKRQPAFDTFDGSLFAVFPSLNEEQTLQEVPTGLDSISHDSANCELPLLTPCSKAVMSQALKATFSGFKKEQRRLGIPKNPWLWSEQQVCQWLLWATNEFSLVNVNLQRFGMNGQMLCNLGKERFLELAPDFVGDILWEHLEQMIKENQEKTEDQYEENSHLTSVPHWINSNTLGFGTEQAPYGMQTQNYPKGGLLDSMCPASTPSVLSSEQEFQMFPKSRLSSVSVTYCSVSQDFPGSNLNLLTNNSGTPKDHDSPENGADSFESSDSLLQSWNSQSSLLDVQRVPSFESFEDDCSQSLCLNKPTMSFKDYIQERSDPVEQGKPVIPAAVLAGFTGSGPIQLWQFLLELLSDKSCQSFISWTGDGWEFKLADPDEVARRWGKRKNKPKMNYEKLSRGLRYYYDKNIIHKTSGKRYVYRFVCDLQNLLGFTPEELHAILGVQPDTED
In a few lines:
as §1

The target in the next test is T9, SPDEF (Homo sapiens, UniProt O95238 1-335).
T9 sequence: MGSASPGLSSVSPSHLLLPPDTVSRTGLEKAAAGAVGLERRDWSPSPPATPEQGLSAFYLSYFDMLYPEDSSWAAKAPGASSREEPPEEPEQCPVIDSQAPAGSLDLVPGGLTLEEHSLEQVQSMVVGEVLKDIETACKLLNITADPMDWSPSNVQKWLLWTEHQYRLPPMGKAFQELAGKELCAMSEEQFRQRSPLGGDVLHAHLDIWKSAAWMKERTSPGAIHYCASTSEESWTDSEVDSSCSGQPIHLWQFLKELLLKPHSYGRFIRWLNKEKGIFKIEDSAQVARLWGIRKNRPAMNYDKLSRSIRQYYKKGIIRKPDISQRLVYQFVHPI
In a few lines:
as §1

In another test the target is T10, ETV7 (Homo sapiens, UniProt Q9Y603 1-341).
T10 sequence: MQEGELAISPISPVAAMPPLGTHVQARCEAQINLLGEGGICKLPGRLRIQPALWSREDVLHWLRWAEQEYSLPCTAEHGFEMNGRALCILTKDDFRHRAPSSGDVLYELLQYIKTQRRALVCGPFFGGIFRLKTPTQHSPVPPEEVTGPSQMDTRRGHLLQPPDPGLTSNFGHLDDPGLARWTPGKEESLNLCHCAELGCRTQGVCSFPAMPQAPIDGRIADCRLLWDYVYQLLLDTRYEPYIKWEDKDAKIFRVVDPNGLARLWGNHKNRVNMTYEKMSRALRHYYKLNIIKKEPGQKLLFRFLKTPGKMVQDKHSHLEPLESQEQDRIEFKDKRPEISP
In a few lines: as §1

The next test concerns the target T11, ETV3 (Homo sapiens, UniProt P41162-2 1-143).
T11 sequence: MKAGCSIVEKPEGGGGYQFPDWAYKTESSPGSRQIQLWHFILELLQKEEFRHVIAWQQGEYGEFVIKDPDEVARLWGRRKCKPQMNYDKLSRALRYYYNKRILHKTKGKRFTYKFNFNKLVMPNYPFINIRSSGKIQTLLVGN
In a few lines: as §1

The next test deals with ETV6 (Homo sapiens, UniProt P41212 1-452). In a few lines:
as §1

Chain of ETV6 (P41212 whole entry): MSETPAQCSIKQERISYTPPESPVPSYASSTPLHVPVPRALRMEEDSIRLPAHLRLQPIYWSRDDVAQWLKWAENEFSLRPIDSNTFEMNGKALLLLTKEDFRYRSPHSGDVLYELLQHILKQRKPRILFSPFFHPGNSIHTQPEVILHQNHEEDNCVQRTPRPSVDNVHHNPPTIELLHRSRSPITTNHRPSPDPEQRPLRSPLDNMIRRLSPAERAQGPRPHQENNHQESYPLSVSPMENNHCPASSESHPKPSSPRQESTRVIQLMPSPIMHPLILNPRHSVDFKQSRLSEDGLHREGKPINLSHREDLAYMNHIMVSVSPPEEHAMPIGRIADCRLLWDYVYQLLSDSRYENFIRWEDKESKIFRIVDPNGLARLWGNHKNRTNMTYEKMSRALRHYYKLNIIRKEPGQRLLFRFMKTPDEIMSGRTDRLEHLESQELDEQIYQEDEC
Chain of ELF1 (P32519 whole entry): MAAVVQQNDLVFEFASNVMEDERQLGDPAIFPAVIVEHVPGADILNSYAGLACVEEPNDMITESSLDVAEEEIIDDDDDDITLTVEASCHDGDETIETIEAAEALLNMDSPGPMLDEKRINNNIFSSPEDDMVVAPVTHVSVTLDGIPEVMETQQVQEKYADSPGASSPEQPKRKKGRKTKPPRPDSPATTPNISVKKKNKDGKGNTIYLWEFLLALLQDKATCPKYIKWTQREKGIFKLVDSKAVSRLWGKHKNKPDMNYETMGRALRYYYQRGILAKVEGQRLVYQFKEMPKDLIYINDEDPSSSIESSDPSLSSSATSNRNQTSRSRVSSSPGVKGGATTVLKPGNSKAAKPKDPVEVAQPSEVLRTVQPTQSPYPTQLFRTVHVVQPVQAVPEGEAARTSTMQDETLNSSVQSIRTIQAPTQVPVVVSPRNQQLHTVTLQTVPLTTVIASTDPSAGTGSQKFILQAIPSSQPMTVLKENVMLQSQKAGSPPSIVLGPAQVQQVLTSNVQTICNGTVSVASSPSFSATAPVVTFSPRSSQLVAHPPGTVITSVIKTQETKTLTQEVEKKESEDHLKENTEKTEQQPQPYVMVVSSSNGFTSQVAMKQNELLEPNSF

As for CTAGAA, the binding signal in the test with ELK1 was 1 fold enrichment (6-mer frequency, TF over GST control); in the test with GABPA, 1.05 fold enrichment (6-mer frequency, TF over GST control); in the test with ERG, 1.05 fold enrichment (6-mer frequency, TF over GST control); with ELF1, 1.04 fold enrichment (6-mer frequency, TF over GST control); with SPIC, 1.03 fold enrichment (6-mer frequency, TF over GST control); with ELF4, 1.05 fold enrichment (6-mer frequency, TF over GST control). Also, the binding signal with ELF3 is 1.03 fold enrichment (6-mer frequency, TF over GST control); with ERF, 1.28 fold enrichment (6-mer frequency, TF over GST control); with ETV3L, 1.03 fold enrichment (6-mer frequency, TF over GST control); with ETS2, 1.02 fold enrichment (6-mer frequency, TF over GST control); with SPDEF it was 1.01 fold enrichment (6-mer frequency, TF over GST control); with ETV7, 1.02 fold enrichment (6-mer frequency, TF over GST control). The binding signal with ETV3 is 1.01 fold enrichment (6-mer frequency, TF over GST control); with ETV6 it was 1.04 fold enrichment (6-mer frequency, TF over GST control).
